The nature of test [1]: AP1 Signaling Pathway (AID 357).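 Note: ME-180 reporter cells stimulated with EGF at its EC50 level; % is set by controls: 0 for no effect and ±100 for the full control effect.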 In a few lines:
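First, ME-180 AP-1-bla cells were cultured overnight at 37 °C in low-serum Opti-MEM. Next, titrated compounds with EC50 EGF were incubated 5 hours. Finally, CCF4 was added for 2.5 hours and the 460/530 nm ratio recorded.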

Test [2] can be described thus: NFAT Signaling Pathway (AID 444).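 Note: carbachol stimulus at about its EC50 of 1 µM final; % is set by controls: 0 for no effect and ±100 for the full control effect.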 The note with it: Jurkat NFAT-bla M1, carbachol, beta-lactamase ratio, 5 h; at 38 µM (top of the series) unless noted. In a few lines: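 Jurkat cells carrying an NFAT-driven β-lactamase reporter and co-transfected muscarinic M1 receptor were treated with compound plus carbachol (1 uM final, an EC50 level) for 5 h at 37 °C. CCF4 loading followed for 1 h at RT; 460/530 nm ratio gave %activity.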

Test [3] concerns the target Glucocorticoid receptor (Homo sapiens) (UniProt P04150). Put plainly: GR-GFP Redistribution (AID 450;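 active = compounds whose dose series gives a full or clear partial fitted curve of increased nuclear translocation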; note: potency is the fitted concentration of half-maximal effect). The note with it: U2OS GR-GFP nuclear translocation, laser cytometry, 2 h.
Test [4] concerns the target Cytochrome P450 1A2 (Homo sapiens) (UniProt P05177). Nature of the test: p450-cyp1a2 (AID 410; calls by dose curve; note: potency is the fitted concentration of half-maximal effect;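 for activity change, negative = inhibition: -100% = full effect of reference inhibitor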). In short, it runs like this:
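Inhibition was calculated relative to 57 uM furafylline (full inhibition). The reaction used human CYP1A2 at 20nM with Luciferin-ME at its Km, 100uM, driven by an NADPH-regenerating system for 60 min at room temperature.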

Test [5] deals with Mitogen-activated protein kinase 10 (Mus musculus) (UniProt Q61831). Nature of the test: JNK3 AlphaScreen Assay (AID 530).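 Note: kinase came from lysate of stimulated human HepG2 cells; signal reports phosphorylation of biotinylated GST-cJun 1-79 at Ser73 with 10 µM ATP; % is set by controls: 0 for no effect and ±100 for the full control effect.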 In a few lines: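 JNK3 came from HepG2 lysates pre-activated with IL-1beta and TNF-alpha and phosphorylated biotinylated GST-cJun (1-79) at 10 uM ATP, pH 7.6, room temperature. Compounds were titrated. AlphaScreen signal used anti-phospho-cJun (Ser73) antibody.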
On the technique in general: In Alpha technology, singlet oxygen from a donor bead excites a nearby acceptor bead.

The target in test [6] is Glucocorticoid receptor (Homo sapiens) (UniProt P04150). Nature of the test: GR-EFC Redistribution (AID 451; calls by dose curve; note: potency is the fitted concentration of half-maximal effect). The note with it: CHO-K1 GR-EFC translocation, beta-gal luminescence, 2 h. In a few lines:
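CHO-K1 cells stably expressing nuclear-localized β-gal enzyme acceptor and GR fused C-terminally to the enzyme donor fragment; ligand-driven nuclear translocation restores β-gal by complementation. Compounds titrated up to 46 uM final, 2 h at 37 °C; luminescence read.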

The nature of test [7]: Stat Signaling Pathway (AID 446).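 Note: ME-180 cervical cancer cells given 40 pM IL-6 alongside compound; SIE-controlled beta-lactamase reporter measured as 460/530 nm FRET emission ratio; % is set by controls: 0 for no effect and ±100 for the full control effect.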 The note with it: ME-180 SIE beta-lactamase reporter, IL-6 stimulated, 5 h; at 38 µM (top of the series) unless noted. In short, it runs like this:
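Reporter line: ME-180 cervical carcinoma, SIE-beta-lactamase. Treatment: compound with 40 pM IL-6, 5 hrs, 37 C, in low-serum OPTI-MEM with 10 mM HEPES pH 7.3. Detection: 460/530 nm fluorescence.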

The nature of test [8]: Cell Viability - BJ (AID 421; calls by dose curve;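 note: potency is the fitted concentration of half-maximal effect; cells exposed to compound for 40 hours at 37 °C before readout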). As to conditions: BJ fibroblast viability, qHTS. In short, it runs like this:
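Cytotoxicity as drop in intracellular ATP (CellTiter-Glo, 20 min RT) after 40 hr compound exposure of BJ fibroblasts at 37 °C. Titrations scaled between DMSO and 100 uM tamoxifen, Hill-fitted for AC50.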

Test [9] in a line: Cell Viability - Jurkat (AID 426;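 active = dose-dependent loss of cell ATP signal giving a full or clear fitted curve, ranked by lower potency value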;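 note: potency is the fitted concentration of half-maximal effect; cells exposed to compound for 40 hours at 37 °C before ATP read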). The note with it: qHTS. In a few lines: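 Seed 5000 Jurkat E6-1 cells/well; add compound; incubate 40 hr at 37 °C; add CellTiter-Glo; wait 20 min at room temperature; read luminescence. Fit concentration-response with Hill equation for AC50.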
Test [10] in a line: Cell Viability - Hek293 (AID 427;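 active = compounds whose dose-response curve shows a full or clear partial loss of cell viability, called from curve shape rather than a numeric limit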;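 note: potency is the fitted concentration of half-maximal effect; cells exposed to compound for 40 hours at 37 °C before reading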). The note with it: qHTS. In short, it runs like this: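 Luminescent ATP content (CellTiter-Glo, 20 min at room temperature) was measured after a 40 hr, 37 °C compound exposure of HEK293 cells. AC50 values came from Hill-equation fits of qHTS concentration-response data normalized to DMSO and 100 uM tamoxifen.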
Background: qHTS replaces the single test concentration by a dilution series.

A short description of test [11]: Cell Viability - HepG2 (AID 433; calls by dose curve;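 note: potency is the fitted concentration of half-maximal effect; cells exposed to compound for 40 hours; potency for ATP loss meaning cytotoxicity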). As to conditions: qHTS. In a few lines:
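ATP luminescence (CellTiter-Glo) after 40 h compound exposure, 37 °C, HepG2, 1500 cells/well, complete medium. Normalized: DMSO = basal, 100 uM tamoxifen = 100% inhibition. AC50 via standard Hill equation.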

Test [12] can be described thus: Cell Viability - MRC5 (AID 434; calls by dose curve;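 note: potency is the fitted concentration of half-maximal effect; cells exposed to compound for 40 hours at 37 °C; potency reflects cytotoxicity seen as loss of intracellular ATP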). As to conditions: MRC5 lung fibroblast viability, qHTS. In a few lines:
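MRC5 normal human lung fibroblasts (1500/well) were treated with compounds for 40 hr at 37 °C in complete medium, and viable cells were measured as intracellular ATP by CellTiter-Glo luminescence. AC50 came from Hill fits, normalized to DMSO and 100 uM tamoxifen.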

Test [13] in a line: Cell Viability - SK-N-SH (AID 435; calls by dose curve; note: potency is the fitted concentration of half-maximal effect). As to conditions: SK-N-SH neuroblastoma cell viability qHTS. In short, it runs like this: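 CellTiter-Glo ATP luminescence, 20 min RT read; cells pre-plated 5 hr, compound 40 hr at 37 °C, 1500 cells/well, complete medium. Normalized DMSO = 0, 100 uM tamoxifen = 100% inhibition; Hill-fit AC50.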
Test [14] can be described thus: Cell Viability - NIH 3T3 (AID 541; active = well fitted curve in the direction sought with a large enough effect; an effect the other way counts as inactive or inconclusive;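 note: cells exposed to compound for 40 hours; plate controls were DMSO alone for no effect and tamoxifen positive control for full effect; nearly all actives have a fitted effect of over 25% in size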). The note with it: NIH 3T3 cell viability, qHTS; activity change, negative = cytotoxicity: at 92.2 µM (top of the series). In short, it runs like this: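 AC50 values reflect concentration-dependent loss of intracellular ATP in NIH 3T3 cells after 40 hr treatment in complete culture medium, quantified by luciferase-based luminescence.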

Test [15] in a line: Cell Viability - HUV-EC-C (AID 542; active = well fitted curve in the direction sought with a large enough effect; an effect the other way counts as inactive or inconclusive;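 note: cells exposed to compound for 40 hours; % is set by controls: 0 for no effect and ±100 for the full control effect; nearly all actives have a fitted effect of over 35% in size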). In a few lines: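 Decrease in cellular ATP, quantified by luciferase luminescence, reflects toxicity in normal human vascular endothelial HUV-EC-C cells given compound for 40 hr in complete culture medium. Values are AC50s from concentration-response curves.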
The nature of test [16]: Cell Viability - H-4-II-E (AID 543; active = well fitted curve in the direction sought with a large enough effect; an effect the other way counts as inactive or inconclusive;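 note: cells exposed to compound for 40 hours; % is set by controls: 0 for no effect and ±100 for the full control effect; nearly all actives have a fitted effect of over 35% in size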). In short, it runs like this:
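Here, cytotoxicity is measured in the rat hepatoma line H-4-II-E as loss of intracellular ATP after 40 hr compound treatment, detected by luciferase luminescence.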

Test [17] can be described thus: Cell Viability - SH-SY5Y (AID 544; active = well fitted curve in the direction sought with a large enough effect; an effect the other way counts as inactive or inconclusive;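 note: cells exposed to compound for 40 hours; 0% = DMSO alone and -100% = 100 µM tamoxifen; nearly all actives have a fitted effect of over 55% in size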). In a few lines: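 Cytotoxicity is scored as a concentration-dependent fall in intracellular ATP in human SH-SY5Y cells treated 40 hr in complete culture medium. Potency is expressed as AC50 from a Hill equation fit.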
A short description of test [18]: Cell Viability - Renal Proximal Tubule (AID 545; active = well fitted curve in the direction sought with a large enough effect; an effect the other way counts as inactive or inconclusive;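 note: cells exposed to compound for 40 hours; 0% = DMSO only and -100% = 100 µM tamoxifen; nearly all actives have a fitted effect of over 40% in size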). The note with it: renal proximal tubule cells viability; activity change, negative = cytotoxicity: at 91.7 µM (top of the series). In a few lines:
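Rat kidney proximal tubule cells, freshly isolated; 1000 cells/well, 5 hr settle, compound 40 hr 37 °C. CellTiter-Glo 20 min RT, luminescence read. AC50 by standard Hill fit.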

Test [19] can be described thus: Cell Viability - Mesenchymal (AID 546; active = well fitted curve in the direction sought with a large enough effect; an effect the other way counts as inactive or inconclusive;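 note: cells exposed to compound for 40 hours before reading; 0% = DMSO only and -100% = 100 µM tamoxifen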). In short, it runs like this: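 Normal human renal glomerulus-derived kidney mesenchymal cells, 1000 per well in complete medium, were treated with compounds for 40 hr at 37 °C. Viability was read as intracellular ATP by CellTiter-Glo luminescence; AC50 values came from Hill-equation fits of qHTS concentration-response data.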

“And” between values parts separate entries of the source, which are not always exact repeats. Equal entries are not always repeated. Unmarked numbers belong to inactive results. Inconclusive results are not listed. The source made the active and inactive calls. Unless noted, calls come from the whole dose curve; as a rule, active = well fitted curve in either direction with a large enough effect (not every such curve was filed as active); inconclusive = small, poorly fitted or top-dose-only effect, or another doubt; inactive = flat fitted curve, though single readings scatter. Bounds are passed on as bounds.

Cytochrome P450 1A2 (Homo sapiens), sequence (P05177 whole entry, looked up): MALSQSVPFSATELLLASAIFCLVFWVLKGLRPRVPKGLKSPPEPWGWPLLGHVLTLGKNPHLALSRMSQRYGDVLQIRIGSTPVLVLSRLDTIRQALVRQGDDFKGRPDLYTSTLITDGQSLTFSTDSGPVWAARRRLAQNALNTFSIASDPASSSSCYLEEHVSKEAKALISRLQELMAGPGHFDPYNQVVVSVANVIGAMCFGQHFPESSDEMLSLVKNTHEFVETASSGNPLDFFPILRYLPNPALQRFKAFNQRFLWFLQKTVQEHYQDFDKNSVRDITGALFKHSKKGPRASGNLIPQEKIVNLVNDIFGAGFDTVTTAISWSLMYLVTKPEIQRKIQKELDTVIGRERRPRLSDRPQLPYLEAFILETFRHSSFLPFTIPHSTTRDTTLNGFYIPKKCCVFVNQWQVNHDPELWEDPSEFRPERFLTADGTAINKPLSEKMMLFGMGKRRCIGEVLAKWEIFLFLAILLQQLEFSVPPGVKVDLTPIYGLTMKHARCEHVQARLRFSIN
Glucocorticoid receptor (Homo sapiens), sequence (P04150 whole entry, looked up, the tested form may be a part): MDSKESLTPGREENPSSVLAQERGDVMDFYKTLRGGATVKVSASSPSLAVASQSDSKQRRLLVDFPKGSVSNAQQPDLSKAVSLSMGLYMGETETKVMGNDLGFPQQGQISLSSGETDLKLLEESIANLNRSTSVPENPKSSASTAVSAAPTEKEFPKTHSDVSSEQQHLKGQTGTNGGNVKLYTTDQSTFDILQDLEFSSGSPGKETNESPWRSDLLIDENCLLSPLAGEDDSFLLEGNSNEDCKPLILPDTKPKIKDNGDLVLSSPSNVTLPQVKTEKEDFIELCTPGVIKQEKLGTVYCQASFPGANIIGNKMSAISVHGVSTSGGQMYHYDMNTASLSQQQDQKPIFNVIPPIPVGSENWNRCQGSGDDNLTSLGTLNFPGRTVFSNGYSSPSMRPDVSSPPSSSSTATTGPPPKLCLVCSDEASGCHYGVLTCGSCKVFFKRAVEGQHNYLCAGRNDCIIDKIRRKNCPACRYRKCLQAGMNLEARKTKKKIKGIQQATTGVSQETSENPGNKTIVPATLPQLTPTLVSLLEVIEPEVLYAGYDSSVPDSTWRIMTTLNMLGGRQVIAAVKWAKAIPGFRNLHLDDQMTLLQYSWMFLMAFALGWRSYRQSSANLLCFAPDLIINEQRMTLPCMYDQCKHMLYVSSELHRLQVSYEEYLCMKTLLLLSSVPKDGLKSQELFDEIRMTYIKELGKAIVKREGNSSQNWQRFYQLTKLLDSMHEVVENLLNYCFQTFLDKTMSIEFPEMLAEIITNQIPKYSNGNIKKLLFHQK

Turning to `CC(C)[C@@]1(NC(=O)[C@@H]2C[C@@H]3c4cccc5[nH]cc(c45)C[C@H]3N(C)C2)O[C@@]2(O)[C@@H]3CCCN3C(=O)[C@H](Cc3ccccc3)N2C1=O`, the compound was classed as inactive in test [1]. Moreover, the activity change, negative = inhibition in test [2] was -22.9% [at 17.2 µM]. Further, the Potency in test [3] is > 20.6 µM.
As for `C[N+]1(C)CCN(c2ccccc2)CC1`, the call in [1] and in test [5] was inactive. In addition, the Potency result in [4] was “inactive”. In addition, the Potency in test [3] was > 46 µM and > 20.6 µM.
Turning to `CCCCCCC(C)(C)c1ccc([C@@H]2C[C@H](O)CC[C@H]2CCCO)c(O)c1`, the result in [1] and in [5] was inactive. Further, the Potency in test [3] and in [6] was > 46 µM throughout.
Consider `O=S(=O)(O)c1cc(O)ccc1O`, for which the compound was called inactive in [1] and in [5]. In test [2], the activity change, negative = inhibition is -8.18% [at 17.2 µM]. In test [3], the Potency was > 20.6 µM.
As to `CCCN(CCC)C1Cc2cc(OC)c(OC)cc2C1`, the call in [1] and in test [5] was inactive. For the same compound, the Potency result in test [4] was “inactive”. Also, the Potency in [3] was > 46 µM.
As to `COc1ccc(OC)c(C(O)C(C)N)c1` (stereo not drawn), the call in test [1] was inactive. Besides, in [7], the activity, negative = inhibition was 2.12% [at 17.2 µM]. The Potency in [3] was > 20.6 µM.
Regarding `C[N+](C)(C)CCOC(=O)CBr`, the call in [1] and in test [5] was inactive. Also, the activity change, negative = inhibition in [2] was 13.9%. For the same compound, the Potency in test [3] was > 46 µM.
Take `C[N+](C)(C)CC#CCOC(=O)Nc1cccc(Cl)c1`: the call in test [1] and in test [5] was inactive. For the same compound, the activity change, negative = inhibition in test [2] was 11.3%. Besides, the Potency in [3] and in test [6] was > 46 µM each time.
As for `CCCN1CCc2cc(O)cc3c2[C@H]1Cc1ccc(O)c(O)c1-3`, the compound was classed as inactive in test [1] and in [5]. Also, the Potency in test [4] was 12.6 µM (active); in test [3], > 46 µM; in [6], > 46 µM.
For the compound `CNC(=O)OCC[N+](C)(C)C`, the result in test [1] and in [5] was inactive. Besides, the Potency result in test [4] is “inactive”. The activity change, negative = inhibition in test [2] was 3.8%. The Potency in test [3] was > 46 µM.
With `CC(C)(C)c1cc(C=C(C#N)C#N)cc(C(C)(C)C)c1O`, the compound was classed as inactive in [1] and in [5]. Further, the Potency in [4] was 10 µM (active); in test [3], > 46 µM. Besides, in test [2], the activity change, negative = inhibition is -108% (active).
Turning to `CN1[C@@H]2CC[C@H]1CC(OC1c3ccccc3CCc3ccccc31)C2` (stereo partly drawn), the Potency entry in [4] is “inactive”. The activity change, negative = inhibition in test [2] is -67.9% [at 17.2 µM] (active). The activity, negative = inhibition in [7] was 5.86% [at 17.2 µM]. In addition, the Potency in [3] and in [6] was > 20.6 µM each time. In addition, the compound was called inactive in test [5].
For the compound `C[N+](C)(C)CC#CCN1CCCC1=O`, the compound was classed as inactive in test [1] and in [5]. Besides, the Potency entry in test [4] is “inactive”. Moreover, the Potency in [3] and in test [6] was > 46 µM each time.
As to `NNC(N)=O`, the call in test [1] and in test [5] was inactive. The Potency in test [8], in test [9], in test [10], in [11], in [12] and in test [13] was > 92 µM in each case. In addition, in [3], the Potency is > 46 µM. Also, the activity, negative = inhibition in test [7] was 1.85%. In addition, the Potency result in test [14], in [15], in [16], in test [17], in test [18] and in test [19] was “inactive” each time.

(Values after PubChem BioAssay (NCATS).)
